Screening data: PubChem, National Center for Advancing Translational Sciences (NCATS)
Hits are enriched below; roughly 4.6% of the tested compounds scored in any of these assays.
D1 agonist: Allosteric Agonists of the Human D1 Dopamine Receptor: qHTS | D(1A) dopamine receptor (Homo sapiens), P21728 | HEK293 T-REx D1 cells, calcium flux, agonist mode | activation, % at 2 µM | hit rate 1% among 360,000; note: 0% is about no effect
Target sequence (P21728 whole entry, looked up): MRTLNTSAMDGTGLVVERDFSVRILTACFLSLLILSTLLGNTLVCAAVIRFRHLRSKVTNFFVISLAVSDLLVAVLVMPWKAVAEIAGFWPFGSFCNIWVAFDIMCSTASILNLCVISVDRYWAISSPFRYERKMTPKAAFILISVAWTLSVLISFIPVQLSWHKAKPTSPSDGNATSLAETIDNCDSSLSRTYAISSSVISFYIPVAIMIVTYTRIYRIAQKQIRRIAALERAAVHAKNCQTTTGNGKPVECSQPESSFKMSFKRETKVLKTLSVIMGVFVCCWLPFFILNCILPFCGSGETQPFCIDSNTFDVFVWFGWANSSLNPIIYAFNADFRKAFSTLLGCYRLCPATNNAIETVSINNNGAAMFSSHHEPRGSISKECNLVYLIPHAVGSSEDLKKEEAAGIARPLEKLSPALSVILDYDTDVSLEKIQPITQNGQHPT
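Agonism was scored from calcium flux recorded over 180 s (1 read/s) after pintool compound addition, following a 10-cycle baseline. Cells were inducible force-coupled HEK293 TREx D1, plated overnight at 30 C and loaded with no-wash calcium dye.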
D1 antag: Antagonist of Human D 1 Dopamine Receptor: qHTS. hit rate 3.2% among 360,000. AID 504652, 2011. HEK293 TREx D1 cells, calcium flux, dopamine EC80; hits give low values. activity change, negative = inhibition, % at 10 µM. D(1A) dopamine receptor (Homo sapiens), P21728; in the data active = activity change below about -30%; note: % is set by controls: 0 for no effect and ±100 for the full control effect
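Inducible Hek293 Trex D1 cells (tetracycline, overnight, 30 C). Calcium dye 30–90 min RT. Antagonist mode: EC80 dopamine added after 180 s compound read.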
TRHR agonist: qHTS for Small Molecule Agonists and Allosteric Enhancers of Human TRH Receptor: Primary Screen for Agonists; activation, % at 2 µM; TRHR cells, calcium flux fluo-8, FDSS agonist mode; hit rate 0.18% among 360,000; note: 0% is about no effect
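Steps: seed TRHR cells overnight; add fluo-8 no-wash Ca dye, RT 30 min–1.5 h; record 10 s baseline; pin-transfer compounds; monitor fluorescence 1 cycle/s for the agonist window. Calcium increases flag candidate agonists.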
TRHR PAM: qHTS for Small Molecule Agonists and Allosteric Enhancers of Human TRH Receptor: Primary Screen for Enhancers | Thyrotropin-releasing hormone receptor (Homo sapiens), P34981 | TRHR cells, fluo-8 calcium fluorescence, EC20 TRH enhancement | enhancement, % at 2 µM | hit rate 0.66% among 360,000; in the data active = enhancement above about 30%; note: 0% is about no effect
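Enhancer read-out: after compound pinning and an initial kinetic agonist-mode read, an EC20 of TRH (10 nM final) was injected and fluo-8 calcium signal (Ex 480/Em 530) followed at 1 s/cycle for 100 cycles in TRHR-expressing cells.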
D1 PAM: Potentiators of Human D1 Dopamine Receptor: qHTS | D(1A) dopamine receptor (Homo sapiens), P21728 | HEK293 TREx D1 cells, calcium flux, dopamine EC20 potentiation | potentiation, % at 10 µM | hit rate 0.036% among 360,000; in the data active = potentiation above about 30%; note: 0% is about no effect
Starred values were filed as active, the others as inactive; . = no result given. Cut-off read from the data, not from the text of the source, unless noted: active = activation above about 30%; inactive = the rest.

SMILES	D1 agonist	D1 antag	TRHR agonist	TRHR PAM	D1 PAM
O=C(Nc1nnc(/C=C/c2ccccc2)s1)c1ccco1	1	4	0	34*	-8
COc1ccc(CCNC(=O)c2c(C)oc3ncn(C)c(=O)c23)c(OC)c1	1	4	-1	-10	1
CC(=O)c1sc2nsc(SCCN3CCCC3)c2c1N	4	-8	0	2	-1
COc1ccc(N2CC(NC(=O)c3ccco3)CC2=O)cc1OC (stereo unspecified)	-2	.	0	4	-1
CN1C/C(=C/c2ccncc2)C(=O)/C(=C/c2ccncc2)C1	2	7	0	-5	-5
CCN(CC)c1ccc(NS(=O)(=O)c2cc3[nH]c(=O)c(=O)[nH]c3cc2C)c(C)c1	1	-38*	0	4	-2
CC(=O)c1ccc(OCc2cc(C(=O)N3CCCCC3c3cccnc3)no2)cc1 (stereo unspecified)	20	-33*	1	-3	-6
COc1ccc(N2CCN(C(=O)c3ccc4c(c3)[nH]c(=S)n3c5ccccc5nc43)CC2)cc1	1	-32*	0	-3	-5
O=C(O)c1ccccc1N/N=C/c1c(Sc2nnnn2-c2ccccc2)nc2ccccn2c1=O	20	-43*	22	8	-5
CCS(=O)(=O)c1ncc(Cl)c(C(=O)Nc2ccc(S(=O)(=O)N3CCCC(C)C3)cc2)n1 (stereo unspecified)	1	-36*	0	3	-11
N#Cc1c(C(F)(F)F)cc(-c2cccs2)nc1SCC(=O)Nc1ccc(Cl)cc1	81*	6	14	-2	2
COc1ccc(C)cc1NC(=O)Cn1c(=O)cc(C)c2c(C)nn(C)c21	17	-31*	0	-5	0
Cc1cc(=O)n(CC(=O)Nc2ccc([N+](=O)[O-])cc2)c(-n2nc(C)cc2C)n1	-3	.	0	-7	-2
CCOC(=O)SC1=N/C(=C\c2ccc(N(C)C)cc2)C(=O)S1	33*	-8	11	3	-3
CCn1c2ccccc2c2n[nH]c(=S)nc21	1	1	0	-6	-3
COc1cccc(-c2nnn(CCC(=O)O)n2)c1	0	-40*	0	-7	-10
CCN1CCN(c2ccc(NS(=O)(=O)c3c(C)nc4sccn4c3=O)cc2Cl)CC1	15	-16	2	0	3
CC(C(=O)N1CCOCC1)(c1ccccc1)c1ccccc1	0	-34*	0	-19	-9
CCC(=O)Nc1ccc(C(=O)N/N=C/c2cc(Br)c(OC)cc2OC)cc1	2	-31*	0	0	-8
CC1=NNC(=O)C(CC(=O)Nc2ccc(Cl)c(Cl)c2)C1 (stereo unspecified)	3	-36*	0	2	-6
CNC(=S)N(Cc1cccs1)Cc1cc2cc(OC)ccc2[nH]c1=O	5	8	-1	0	-1
CCOc1c(Cl)cc(CNCC(C)C)cc1OC	7	4	1	10	3
O=C(COc1ccccc1Cl)Nc1nnc(S(=O)(=O)N2CCCCCC2)s1	16	-3	-1	-2	-2
Cc1ccc(S(=O)(=O)N2CCN(Cc3ccccn3)CC2)cc1	1	-16	0	-3	-2
COc1ccccc1NC(=O)C(C)N(C)CCOc1ccccc1 (stereo unspecified)	14	-20	-1	19	2
COc1ccc(OCCC(=O)OCC(=O)Nc2cccc(S(=O)(=O)N3CCOCC3)c2)cc1	5	-18	0	0	-3
C=CCc1ccc(OCC(O)CN2CCCCC2)c(OC)c1 (stereo unspecified)	2	-6	0	0	-7
